According to ChEMBL document CHEMBL4513216, “Probing the Open Global Health Chemical Diversity Library for Multistage-Active Starting Points for Next-Generation Antimalarials” (ACS Infect Dis, 2020):
The campaign covered roughly 69,000 compounds. About 8,600 (12%) showed an effect of 50% or more. This excerpt belongs to a sample that is enriched for strong results.

system: Plasmodium berghei; assay: Screen against P. berghei liver stage (PbLuc), transformed with Luciferase, at 10uM; assay type: functional, HepG2; settings: tested at 10 uM

| SMILES | INHIBITION |
| --- | --- |
| CCCc1cc(N2CCC(Cc3cccc(C(N)=O)c3)C2)nc(C)n1 (stereo not given) | 5.67% |
| COC(=O)c1ccc(OC)c(Cn2cc(Br)cn2)c1 | 20.6% |
| Cc1ccc(CN2CC[C@@H]3[C@@H](CO[C@H]3CN(C)C)C2)o1 | 61.1% |
| CN(C)CCO[C@H]1CN(Cc2ccoc2)[C@@H]2COC[C@H]12 | 3.25% |
| COc1ccc(N2CCN(C(=O)OC(C)(C)C)C(C(=O)O)C2)cc1 (stereo not given) | 2.55% |
| CSc1cccc(NC(C)C(=O)Nc2nccs2)c1 (stereo not given) | 44.4% |
| CC(NCCCc1cnn(C)c1)c1ccc(Cl)s1 (stereo not given) | 51.7% |
| Cc1ccc(C)c(C(=O)N2CCN(C(=O)Cc3ccccn3)CC2)c1 | 29.7% |
| O=C1CC(c2ccccc2)c2snc(C(=O)O)c2N1 (stereo not given) | 12.6% |
| CCC(=O)N1CCC(c2ncc3c(n2)CCNC3)CC1 | 37.6% |
| Cc1nn(CCO)c(C)c1CN1CCN(C2CCCCC2)C(=O)C1 | 16.9% |
| CC(=O)N1CC[C@@]2(O)CCCC[C@H]2[C@@H]1c1ccc2c(c1)OCO2 | 52.1% |
| Cc1nc(-c2cc(C(=O)N3CCN(C)CC3)c3ccccn23)cn1C | 52.3% |
| O=C1NC2(Cc3ccccc31)CN(CC1CCCC1)C2 | 45.8% |
| Cc1cc(=O)c(C(=O)N2CCN(C)c3ccccc3C2)c[nH]1 | 43.9% |
| CCOCC1CN(C(=O)c2ccco2)Cc2cnn(C)c21 (stereo not given) | 18.4% |
| Cc1cccc(NC(=O)CNC(=O)Cn2ncc(Cl)c(Cl)c2=O)c1C | 5.14% |
| Cc1cc(C)n(CC2CN(Cc3ccccn3)CCO2)n1 (stereo not given) | 12.415% |
| CCOc1cccc(C(C(=O)O)N(C)Cc2cc(C)no2)c1 (stereo not given) | -24.6% |
| CS(=O)(=O)NC1CCCN(C(=O)Nc2cccnc2N2CCCC2)C1 (stereo not given) | 21.1% |
| O=C(OCC1CCN(c2ccccc2)C1)c1cscn1 (stereo not given) | 51.7% |
| CCc1nccn1C1CCCN(C(=O)C2=NN(C)C(=O)CC2)C1 (stereo not given) | 53% |

| SMILES | INHIBITION |
| --- | --- |
| COc1cc(CNCCn2ccnc2)cc2c1OCO2 | 17.4% |
| CCn1cc(NC(=O)CN2CCC(Oc3ccccc3C)CC2)c(C)n1 | -0.275% |
| COCCC(=O)N(C)CCC1=CCN(C)CC1 | -6.274% |
| CC1CCCN1Cc1ccccc1-c1nc(C(C)(C)C)cc(=O)[nH]1 (stereo not given) | 9% |
| CC(=O)c1c(F)cccc1NCC(O)c1ccc(F)c(F)c1 (stereo not given) | 15.7% |
| Cc1cc2n(n1)CC(CNCc1ccccc1-n1cccn1)CN2 (stereo not given) | -18.605% |
| O=C(COCc1ccccc1Cl)N1CCN(c2ccc(Br)cn2)CC1 | 60.3% |
| Cc1cccn2c(=O)cc(CN3CCCC3Cn3cncn3)nc12 (stereo not given) | -30.7% |
| Cc1ccc(N2CCO[C@H]3CN(Cc4nccs4)C[C@H]32)nn1 | 25.2% |
| Cc1cc(NCc2noc(C(C)C)n2)nc(-c2ccccc2)n1 | 14.4% |
| COc1cccn(CC(=O)N2CCCC3(CCCCC3)C2)c1=O | -17.7% |
| O=C(Cc1cccs1)N1C[C@@H]2COC[C@]2(COCc2cccnc2)C1 | 43.9% |
| CCN(c1ccc(C(=O)NCCCN2CCCC2)cc1)S(=O)(=O)CC | -7.11% |
| COCCO[C@@H]1CCN(c2cc(OC)ncn2)[C@H]1Cc1cnn(C)c1 | 14.6% |
| Cc1ccccc1-c1cc(CC2(C(=O)O)CCOCC2)on1 | -21.4% |
| O=C([C@H]1C[C@H]2OCC[C@H]2N(Cc2ccccn2)C1)N1CCCCO1 | 5.44% |
| Cc1ccc(NC(=O)N2CCCC(N(C)C)C2)c(Br)c1 (stereo not given) | 15.1% |
| CC(C)C(NCc1ccc(Cn2cncn2)cc1)c1ccc(F)cn1 (stereo not given) | 71.2% |
| CCN(CC)C(=O)[C@@H]1C[C@H](n2cc(-c3ccccn3)nn2)CN1 | 34% |
| Cc1cnn(CC(C)Nc2cnc3ccccc3n2)c1 (stereo not given) | -26.8% |
| CCN1CCN(Cc2c(-c3ccco3)[nH]c3ncccc23)CC1 | 29.3% |
| Cc1ccc(-c2nc(C(=O)N3CCOCC3)cs2)c(C)c1 | -3.85% |

| SMILES | INHIBITION |
| --- | --- |
| O=C(c1cc(-c2cccs2)cs1)N1CCSCC1 | -61.1% |
| CN(Cc1cccnc1)[C@@H]1CN(Cc2nccn2C)[C@@H]2CCCO[C@H]12 | -27% |
| CC1CN(c2ccc(C#N)cn2)CCN1c1ccc2nncn2n1 (stereo not given) | -9.69% |
| Cc1cc(C)n(CC2CN(c3nnc(C)c(C)c3C#N)CCO2)n1 (stereo not given) | 53.1% |
| Cc1cnc(CN2CCN(c3ccc4nncn4n3)C(C)C2)cn1 (stereo not given) | 23.7% |
| Cc1csc(NC(=O)[C@@H]2C[C@H]3[C@H](CCN3S(C)(=O)=O)O2)n1 | 61.3% |
| O=C(COCc1ccccc1Cl)N1CCN(c2cnccn2)CC1 | -9.51% |
| Cc1nc(C2CCCN2CCC(=O)N2CCc3ccccc32)no1 (stereo not given) | 5.03% |
| O=C(NCC1CC1)C1CCC2(CCN(C(=O)c3ccccn3)CC2)O1 (stereo not given) | -3.44% |
| Cc1cc(C(=O)NCC2OCCc3cn(CC4CC4)nc32)c(C)[nH]1 (stereo not given) | 26.5% |
| Cc1cc(NC(=O)NC2CCCc3c2cnn3CCO)n(C)n1 (stereo not given) | -39.9% |
| Cc1ccc(C2CCCCCN2CCNS(C)(=O)=O)o1 (stereo not given) | 39.4% |
| CC(C)CNC(=O)CN(CC(=O)NCC(C)C)S(C)(=O)=O | 37.4% |
| Cc1nc2c(c(NC3CCN(Cc4ccccc4)CC3)n1)CCNCC2 | -4.28% |
| COc1ccc2[nH]c(=O)c(CN(C)C(C)c3ccccn3)cc2c1 (stereo not given) | -3.55% |
| COc1cccc(C(C(=O)O)N2CCC(Cn3cccn3)CC2)c1OC (stereo not given) | 19.8% |
| CCN1CCC(NC(=O)CN2CCCC2Cn2nc(C)nc2C)CC1 (stereo not given) | 31.2% |
| CC(C)C(Nc1nc(C(F)(F)F)nc2ccccc12)C(=O)O (stereo not given) | 22.3% |
| O=C(c1ccncc1)N1CCN(c2ccc(F)cc2Cl)CC1 | 23.8% |
| O=S(=O)(c1cccnc1)N1CCN(Cc2nc(-c3cccs3)cs2)CC1 | 57.1% |
| NC(=O)N1CCCC(C(=O)Nc2cccc(Cl)c2)C1 (stereo not given) | 37.5% |
| Cc1n[nH]c(C)c1-c1nccnc1CC1CCCN(C)C1 (stereo not given) | 23.2% |

| SMILES | INHIBITION |
| --- | --- |
| CCN(Cc1ccncc1)Cc1c[nH]nc1-c1ccc(F)cc1 | 14.8% |
| Cc1cc(C(=O)NCC2(C(N)=O)CCOCC2)nn1C(C)(C)C | 0.705% |
| COCCCN(C)C1CCCN(Cc2noc(C3CC3)n2)C1 (stereo not given) | 44.1% |
| CC(C)Cc1cc(C(=O)NCCN2CCCS2(=O)=O)[nH]n1 | -36.385% |
| CCn1cc(CNc2ccc(F)c(F)c2)cn1 | -8% |
| O=C(NCCc1noc(-c2ccccn2)n1)NCC1CCCC1 | -18.3% |
| Cc1cnc(N2CCOC3(CCCN(C)C3)C2)nc1 (stereo not given) | 52.3% |
| CSc1ccc(C(C(=O)O)N2CCC(CO)CC2)cc1 (stereo not given) | 53.9% |
| COCCN1C[C@H](NC(=O)CCC(F)(F)F)[C@@H](C(C)C)C1 | 30.9% |
| CCCC(C)N(C)C(=O)c1nc(S(C)(=O)=O)n2ccccc12 (stereo not given) | -8.95% |
| Cc1ccc(F)cc1S(=O)(=O)NCc1cccc(C(=O)N2CCCC2)c1 | -77.1% |
| CCCS(=O)(=O)N1C[C@@H]2COC[C@]2(CN2CCOCC2)C1 | 6.83% |
| CNC(=O)CN1CC[C@H]2CN(C(=O)c3ccccc3F)C[C@H]2C1 | 19.4% |
| Nc1nnnn1NCc1ccccc1C(F)(F)F | -24.6% |
| Cc1cc(N2CCC(N(C)C(=O)c3ccc(C#N)cc3)CC2)nc(C)n1 | 81.1% |
| CSCC(=O)N(C)Cc1noc(-c2ccccc2)n1 | 55.9% |
| CNC(=O)[C@H]1CO[C@H]2CCN(c3ncc(F)cn3)C[C@H]2C1 | 3.58% |
| FC(F)(F)c1cc(C2CCN(c3cnccn3)CC2)n2ccnc2n1 | -7.98% |
| CCOc1ccc(OCC(O)CN2CCN(S(C)(=O)=O)CC2)cc1 (stereo not given) | -67.3% |
| Cc1nn(C)c2c(NCc3ccc(F)cc3)nc(C3CC3)nc12 | 56.9% |
| Cn1cc(S(=O)(=O)NCC(C)(O)c2ccsc2)cn1 (stereo not given) | 16.3% |
| Cn1cc(NC(=O)c2cccc3cccnc23)ccc1=O | -10.8% |

| SMILES | INHIBITION |
| --- | --- |
| CC(C)(C)c1nc(CN2CCN(C(=O)c3cnccn3)CC2)cs1 | 20.8% |
| CC(C)c1sc(Cl)nc1C(=O)N1CCN(c2ccccc2)CC1 | -1.23% |
| O=C(c1cccc(C2CCNC2)c1)N1CCC(N2CCC(O)CC2)CC1 (stereo not given) | 35.1% |
| O=C([C@H]1C[C@H]2OCC[C@H]2N(C(=O)c2ccnnc2)C1)N1CCCCO1 | 19.5% |
| Cc1nc(C)c(C(C)NCc2cnc(N3CCOCC3)nc2)s1 (stereo not given) | 43.5% |
| CC(C)(C)n1ncc2c1NC(=O)CC2c1ccccc1 (stereo not given) | 5.65% |
| CN1CC(=O)N(c2ccsc2)CC12CCN(C(=O)c1ccccc1)C2 (stereo not given) | 45.5% |
| CCS(=O)(=O)N1CCC(c2nc3ccc(-c4ccccc4)cn3n2)CC1 | 31.8% |
| Cc1cccc(N2CCC3(CCCC(=O)N3)CC2)n1 | -77.4% |
| Cc1nc(C2CCCN2CC(=O)NCCOc2ccc(F)cc2)no1 (stereo not given) | 55.15% |
| Cc1cccc(OC2CCN(c3ccc(C#N)cn3)CC2)n1 | 51.1% |
| COCC(=O)N[C@H](C(=O)NC(C)c1cccc(C)c1C)C(C)C (stereo not given in full) | 28.7% |
| c1csc(-c2noc(CNC3CCc4ncnn4C3)n2)c1 (stereo not given) | 0.65% |
| COC(=O)C(C)N(Cc1cc(=O)n(C)c(=O)n1C)C1CC1 (stereo not given) | -37.1% |
| Cc1ncc(CN2CCN(C(=O)C3CCC3)[C@@H]3CS(=O)(=O)C[C@@H]32)cn1 | 14.8% |
| COc1cccc(NC(=O)CN(C(C)C)C2CC2)c1 | 20% |
| CCn1c(C2CCNCC2)nn(CCCc2ccccc2)c1=O | 52.1% |
| Cc1noc(C)c1C(=O)N(C)C(C)c1cccnc1 (stereo not given) | 79% |
| CCOc1ncnc2c1CCN(C(=O)c1cnccn1)CC2 | -103% |
| COCCN(Cc1ccoc1)C(=O)c1ccc(Cl)s1 | 25.1% |
| Cc1cnn(CC2CCN(CC(O)CN3CCC(C)CC3)CC2)c1 (stereo not given) | 30.4% |
| CSCc1cc(F)ccc1CNC(=O)N1CCCC(CO)C1 (stereo not given) | 78.3% |
